DT40 TDP1 no CPT = qHTS for Inhibitors of human tyrosyl-DNA phosphodiesterase 1 (TDP1): qHTS in cells in absence of CPT. DT40 Tdp1-/- hTDP1 cells, no CPT, ATP luminescence, 48 h. Potency, µM (series often up to 46.2 µM), usual class: inhibitors. 420,000 compounds, 15% hits. AID 686978, 2013; note: nearly all actives have a fitted effect of over 55% in size
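Growth kinetics read by CellTiter-Glo luminescence after ≥48 hr at 37 °C. Cells: DT40 Tdp1-/- stably carrying human TDP1, 400 per well, compound exposure in the absence of CPT (DMSO vehicle).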
ELG1 DNA repair = blocks ELG1-dependent DNA repair in HEK293T cells. AID 504467. Potency, µM (doses to about 46.1 µM), usual class: inhibitors. HEK293T ELG1-luciferase reporter, luminescence, 16 h; DNA damage induced by 5-fluorouridine. 330,000 compounds, 2.3% hits; note: nearly all actives have a fitted effect of over 55% in size
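Quantitative HTS, concentration-response format. 2,000 cells/well co-treated with 5-fluorouridine and compound, 16 hr in 5% CO2 at 37 °C; ONE-Glo luminescence read after 30 min.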
IL1B secr inh = inflammasome signaling inhibition, IL-1 beta readout. THP-1 LPS/ATP IL-1B secretion, AlphaLISA, 16 h; stronger effect = lower value. activity change, % at 57.5 µM. 360,000 compounds, 4.7% hits. AID 743279; in the data active = activity change below about -50%; inconclusive = mostly about -30% to -49%
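THP-1 cells pretreated 1 hr with compounds (up to 57.5 uM final), then stimulated with LPS (250 ng/mL final) plus ATP (1.25 mM final); secreted IL-1B measured by AlphaLISA after 16 hr, decreased signal indicating inhibition.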
DT40 TDP1 CPT = growth inhibition of DT40 Tdp1-/-;hTDP1 cells with camptothecin (screen for TDP1 inhibitors). 420,000 compounds, 12% hits. AID 686979. chicken DT40 Tdp1-/-;hTDP1 cells + 20 nM CPT, ATP luminescence, 48 h. Potency, µM (top dose mostly 46.2 µM), usual class: inhibitors; note: nearly all actives have a fitted effect of over 55% in size
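Cell growth measured by CellTiter-Glo luminescence after a minimum 48 h, 37 C compound exposure with 20 nM CPT in Tdp1-knockout DT40 cells stably expressing hTDP1, seeded 400/well; qHTS titration format.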
HT1080 IDH1KD tx = kills HT-1080 cells with IDH1 knockdown; HT-1080 IDH1 knockdown viability, ATP luminescence, 48 h; Potency, µM (top dose mostly 46.1 µM), usual class: cytotoxic; 360,000 compounds, 2% hits
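Knockdown cells (IDH1KD HT-1080) received compounds 2 h after plating at 750 cells/well and were kept 48 h at 37 °C in 5% FBS RPMI. A CellTiter-Glo luminescence read gave % activity for curve fitting.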
HT1080-NT tox = kills 2HG-producing HT-1080-NT fibrosarcoma cells. HT-1080-NT fibrosarcoma viability, CellTiter-Glo ATP luminescence, 48 h. Potency, µM (top dose mostly 46.1 µM), actives largely listed as cytotoxic. 360,000 compounds, 1.6% hits;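 note: NT is the 2HG producing partner of a matched IDH1 knockdown line; nearly all actives have a fitted effect of over 55% in size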
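Toxicity toward the 2HG-producing NT line was scored as %Activity, normalised to DMSO and no-cell wells, from CellTiter-Glo luminescence after 48 hours' treatment.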
Large screens that a line does not name were inactive. Hits are enriched below; roughly 19% of the tested compounds scored in any of these assays. Unless noted, calls come from the whole dose curve; as a rule, active = well fitted curve in the direction sought with a large enough effect; inconclusive = small, poorly fitted or top-dose-only effect, or another doubt; inactive = no such curve, though single readings can be large; an effect the other way counts as inactive or inconclusive.

C=CCn1c(COc2ccccc2)nnc1SC(C)C(=O)N/N=C/c1cc(Cl)ccc1O (stereo unspecified)	DT40 TDP1 no CPT 21µM, DT40 TDP1 CPT inconclusive, HT1080 IDH1KD tx inconclusive, HT1080-NT tox inconclusive
CC(C)(C)CN1CCNC[C@H]1Cc1ccc(O)cc1	DT40 TDP1 CPT inconclusive
CCN1CCc2nc(N)sc2C1	DT40 TDP1 no CPT 29.1µM, DT40 TDP1 CPT inconclusive
O=C1CCCN1CCCNc1nc(NCc2cccs2)nc2ccsc12	DT40 TDP1 no CPT 16µM, IL1B secr inh -84, DT40 TDP1 CPT 21µM, HT1080-NT tox inconclusive (no result: ELG1 DNA repair)
O=C(N/N=C/c1ccc(O)c(O)c1)c1cc(-c2ccccc2)nc2ccccc12	DT40 TDP1 no CPT inconclusive, DT40 TDP1 CPT 8.2µM
COc1ccc(N2CC(NC(=O)CCCc3ccccc3)CC2=O)cc1 (stereo unspecified)	none (no result: ELG1 DNA repair, IL1B secr inh, HT1080 IDH1KD tx, HT1080-NT tox)
CCOC(=O)c1sc(NNC(=O)c2ccc(F)cc2)nc1C	DT40 TDP1 no CPT inconclusive, ELG1 DNA repair inconclusive, DT40 TDP1 CPT inconclusive
CC(NC(=O)CCc1ccccc1)c1cc2c(cc1Cl)OCCO2 (stereo unspecified)	DT40 TDP1 no CPT inconclusive, DT40 TDP1 CPT 14.6µM
O=C(CCn1c(=O)c2cccn2c2cccnc21)NCc1ccccc1Br	none (no result: ELG1 DNA repair, IL1B secr inh, HT1080 IDH1KD tx, HT1080-NT tox)
O=C(c1ccc2oc(Cc3ccc(Cl)cc3)nc2c1)N1CCCCC1CCO (stereo unspecified)	DT40 TDP1 no CPT inconclusive, DT40 TDP1 CPT inconclusive
CC1CCN(C(=O)c2[nH]cnc2C(=O)Nc2cccc(Cl)c2)CC1	DT40 TDP1 no CPT inconclusive, DT40 TDP1 CPT inconclusive
O=c1[nH]c2ccc(NCc3ccccc3F)cc2[nH]1	none (no result: ELG1 DNA repair, IL1B secr inh, HT1080 IDH1KD tx, HT1080-NT tox)
Cc1sc2ccccc2[n+]1CC(=O)O	none
COc1c(C)c2c(c(O)c1C/C=C(\C)CCC(=O)OCCN1CCOCC1)C(=O)OC2	DT40 TDP1 no CPT 0.168µM, DT40 TDP1 CPT 0.133µM (no result: ELG1 DNA repair, IL1B secr inh, HT1080 IDH1KD tx, HT1080-NT tox)
COc1ccc(/C=C\c2onc(C)c2S(=O)(=O)N2CCC(C(=O)Nc3ccc(Cl)cc3)CC2)cc1	DT40 TDP1 no CPT inconclusive (no result: ELG1 DNA repair, IL1B secr inh, HT1080 IDH1KD tx, HT1080-NT tox)
N#Cc1c(-c2ccccc2)nc(SCC(=O)N2c3ccccc3Sc3ccccc32)[nH]c1=O	none
CCc1nc2ccc(C(=O)Nc3cccc(OCC(=O)N(C)C)c3)cn2c1N(C)Cc1cc2ccccc2s1	DT40 TDP1 no CPT 16µM, DT40 TDP1 CPT 16µM, HT1080 IDH1KD tx inconclusive, HT1080-NT tox inconclusive (no result: ELG1 DNA repair)
CN(C)C(=O)CSc1ncnc2scc(-c3ccccc3)c12	none
COc1ccc(NC2CCCN(C(=O)c3cc(CC(C)C)nc(N)n3)C2)cc1 (stereo unspecified)	none
CSc1ccccc1NC(=O)CN(C)C(=O)C1CC(=O)N(C(C)c2ccccc2)C1 (stereo unspecified)	none
CCc1cccc(C)c1NC(=O)C1CCN(S(=O)(=O)c2c(C)noc2/C=C/c2c(C)cc(C)cc2C)CC1	DT40 TDP1 no CPT 10.3µM, DT40 TDP1 CPT inconclusive (no result: ELG1 DNA repair, IL1B secr inh, HT1080 IDH1KD tx, HT1080-NT tox)
CS(=O)(=O)c1nc(S(=O)(=O)c2ccc(Cl)cc2)c(N2CCOCC2)s1	DT40 TDP1 no CPT inconclusive, IL1B secr inh -76, DT40 TDP1 CPT inconclusive
COc1ccc(CNC(=O)c2cc3ccccc3oc2=O)cc1	none
Oc1oc(-c2ccccc2)nc1C=Nc1ccccc1	ELG1 DNA repair inconclusive, IL1B secr inh -55
Cc1cccc(OCC(=O)Nc2ccccc2N2CCCC2)c1C	DT40 TDP1 no CPT inconclusive, DT40 TDP1 CPT inconclusive
COc1ccc(C(=O)NC(C)CCc2ccccc2)cc1[N+](=O)[O-] (stereo unspecified)	DT40 TDP1 no CPT inconclusive
Cc1cc(Nc2cccc(Cl)c2)nc2ccc(NC(=O)Cc3ccc(Cl)cc3)cc12	DT40 TDP1 no CPT inconclusive, DT40 TDP1 CPT 18µM (no result: ELG1 DNA repair, IL1B secr inh, HT1080 IDH1KD tx, HT1080-NT tox)
